High-throughput results: PubChem BioAssay, several laboratories
EBNA-1 inhibitor: EBNA-1 DNA-binding inhibitors, primary screen, biochemical, fluorescence polarization; inhibition, % at 14.8 µM; 300,000 compounds, 0.34% hits; in the data active = inhibition above about 28%
ZTA DNA inh: counter-screen for EBNA-1 inhibitors: inhibitors of Epstein-Barr virus ZTA. ZTA-DNA binding, fluorescence polarization. inhibition, % at 11 µM. 320,000 compounds, 0.15% hits. AID 2234; in the data active = inhibition above about 33%
Rev-erbA mod: modulators of Rev-erb alpha DNA binding, primary screen, biochemical, FITC-DNA, fluorescence polarization, uHTS | Nuclear receptor subfamily 1 group D member 1 (Homo sapiens), P20393 | Rev-erbα–FITC-DNA binding, 90 min | activity, % at 10 µM | 370,000 compounds, 0.79% hits | AID 1259318, 2017;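 active = activity above about 14%, limit read from the data; passing the limit was not always enough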;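 also: 0% = DMSO wells with 35 nM protein and 100% = DMSO wells with 750 nM protein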
Target sequence (P20393 whole entry, looked up): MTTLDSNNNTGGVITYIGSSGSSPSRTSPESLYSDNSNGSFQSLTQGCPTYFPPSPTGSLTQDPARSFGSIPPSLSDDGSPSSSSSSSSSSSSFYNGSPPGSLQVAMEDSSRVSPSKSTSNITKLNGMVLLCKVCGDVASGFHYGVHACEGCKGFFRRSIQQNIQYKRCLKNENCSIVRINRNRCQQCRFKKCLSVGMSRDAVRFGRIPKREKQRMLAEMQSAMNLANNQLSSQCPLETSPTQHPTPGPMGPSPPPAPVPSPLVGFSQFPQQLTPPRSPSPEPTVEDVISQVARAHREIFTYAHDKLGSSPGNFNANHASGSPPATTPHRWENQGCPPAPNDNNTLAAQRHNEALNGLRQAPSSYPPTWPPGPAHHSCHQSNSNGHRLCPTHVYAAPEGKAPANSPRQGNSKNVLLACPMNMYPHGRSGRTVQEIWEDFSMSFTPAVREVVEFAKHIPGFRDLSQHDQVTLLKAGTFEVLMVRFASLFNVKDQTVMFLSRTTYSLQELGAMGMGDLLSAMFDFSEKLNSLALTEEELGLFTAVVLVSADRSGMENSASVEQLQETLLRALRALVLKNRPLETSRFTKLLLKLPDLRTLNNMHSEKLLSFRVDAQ
NCF1 inh: p47phox/p22phox peptide binding inhibitors, primary screen, biochemical, uHTS, NADPH oxidase regulatory subunit; 220,000 compounds, 0.53% hits; inhibition, % at 24.7 µM; fluorescence polarization, 2 h; Neutrophil cytosol factor 1 (Homo sapiens), P14598;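 active = inhibition above about 30%, limit read from the data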;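 also: 0% = p47phox with labelled peptide and 100% = labelled peptide alone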
aDG glyco act: activators of alpha-DG glycosylation, primary screen, uHTS, Pro5-aDG cells, AlphaScreen; AID 624168, 2012; activation, % at 10 µM; alpha-DG glycosylation AlphaScreen (IIH6); 0% Pro5, 100% B10-LARGE cell signal; 360,000 compounds, 0.22% hits;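 active = activation of at least 8% versus controls, or a plate z-score of at least 8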;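 also: Pro5 are CHO cells carrying HIG-tagged alpha-DG that lacks glycosylation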
PG9 binder: binders of HIV-1 gp120 antibody PG9, primary screen, biochemical, TR-FRET; AID 624416, 2012; 360,000 compounds, 0.43% hits; HIV-1 gp120 / PG9 antibody interaction; TR-FRET gp120-PG9 antibody binding; inhibition, % at 6.7 µM; in the data active = inhibition above about 8.5%
Active calls of the source: *. This is a sample that favours compounds with a hit; in the whole collection about 1.9% have one here.

Cc1nc2ccccc2n2c(O)c(CC(=O)O)cc12 was read as EBNA-1 inhibitor 6.8, ZTA DNA inh 11.6, Rev-erbA mod 3.3, NCF1 inh 34.9*, aDG glyco act -0.1 and PG9 binder -5.7.
Screening O=C(c1ccccc1)c1ccc2nc(-c3ccc(NC(=O)c4ccccc4Br)cc3)[nH]c2c1 returned EBNA-1 inhibitor 45.2*, ZTA DNA inh -2.1, Rev-erbA mod 6.5, NCF1 inh -21.2, aDG glyco act 0.1 and PG9 binder -2.1.
`CCC(C)NS(=O)(=O)c1ccc2[nH]c(=O)oc2c1` (stereo not given) gave Rev-erbA mod 2.4.
For CC(C)C(=O)NNC(=O)CSc1nc(C2CCCCC2)nc2ccccc12 the results were EBNA-1 inhibitor 7.5, ZTA DNA inh -17.5, Rev-erbA mod 2.8, NCF1 inh 22.3, aDG glyco act 0.0 and PG9 binder 0.6.
For COC(=O)[C@]12C[C@H](CC(=O)NCC34CC5CC(CC(C5)C3)C4)C(=O)N(Cc3ccco3)C1=C[C@H](C(C)(C)C)O[C@@H]2C the results were Rev-erbA mod -1.7.
For N#Cc1c2nc3ccccc3nc2n2cc(NC(=O)c3ccc(F)cc3)ccc12 the results were Rev-erbA mod 0.6, NCF1 inh 55.0*, aDG glyco act -0.1 and PG9 binder -1.9.
CCOC(=O)c1c(C)n(C)c2ccc(OCC(O)CN3CCN(C)CC3)cc12 (stereo not given) was read as EBNA-1 inhibitor -0.1, ZTA DNA inh 6.0, Rev-erbA mod -5.2, NCF1 inh -0.1, aDG glyco act 0.0 and PG9 binder -0.8.
Cc1cc(C)c2nc(C(F)(F)F)nc(N3CC(C)OC(C)C3)c2c1 (stereo not given) was read as EBNA-1 inhibitor -6.4, ZTA DNA inh 8.2, Rev-erbA mod 8.3, NCF1 inh 44.9*, aDG glyco act 0.0 and PG9 binder -0.2.
CCC(CNc1cc(OC)cc2cccnc12)NC1CCCCC1 (stereo not given) was read as EBNA-1 inhibitor -22.4, ZTA DNA inh 1.6, Rev-erbA mod -23.0, NCF1 inh -73.2, aDG glyco act 7.1* and PG9 binder -4.8.
CCOc1ccccc1NC(=O)c1cc(-c2ccncc2)nc2c(Cl)cccc12 was read as Rev-erbA mod -4.5, NCF1 inh 39.7*, aDG glyco act -0.2 and PG9 binder -1.4.
Screening CCOC(=O)CC[C@@]1(C(=O)OCC)C[C@@H](CC(=O)NCc2cccs2)C(=O)N2CCCC=C21 returned Rev-erbA mod -1.4.
`C#CCOCCOCCOCCNc1nc(N2CCN(C(=O)[C@H](CCCCN)n3cc(C(N)COC(=O)C(F)(F)F)nn3)CC2)nc(N2CCN(C(=O)[C@H](CCCCN)n3cc(C(N)CC(C)C)nn3)CC2)n1` (stereo not given in full) gave NCF1 inh 33.8*.
Screening CCOC(=O)N1CCN(C(=O)C[C@H]2C[C@@]3(C(=O)OC)C(=C[C@H](C(C)C)O[C@@H]3C3CC3)N(CCc3ccc(OC)c(OC)c3)C2=O)CC1 returned Rev-erbA mod -2.6.
O=[N+]([O-])/C=C\c1ccc(N2CCCC2)c(F)c1 was read as NCF1 inh 35.7* and aDG glyco act -0.2.
`COc1cccc(-c2nc(N3CCCCC3)c3ccccc3n2)c1O` gave EBNA-1 inhibitor -2.3, ZTA DNA inh 13.8, Rev-erbA mod 0.2, aDG glyco act -0.1 and PG9 binder 1.0.
Cc1c(C(=O)OC(C)C)[nH]c2c1C(=O)CCC2 was read as EBNA-1 inhibitor 6.1, ZTA DNA inh 6.3, Rev-erbA mod -2.7, NCF1 inh active, aDG glyco act 0.0 and PG9 binder -1.0.
Screening COc1cc2c(cc1OC)C(c1ccc(-c3cc(Cl)ccc3Cl)o1)=NCC2 returned EBNA-1 inhibitor 5.3, ZTA DNA inh -0.8, NCF1 inh 50.8* and aDG glyco act 0.3.
`c1ccc2cc(Cn3ccc4ccc(-c5ccc6cc[nH]c6c5)cc43)ccc2c1` gave Rev-erbA mod 6.8.
For Cc1ccc(C(C)C)c(OCc2nc(-c3nonc3N)no2)c1 the results were EBNA-1 inhibitor -8.2, ZTA DNA inh 15.5, Rev-erbA mod 0.3, NCF1 inh 166.2*, aDG glyco act -0.2 and PG9 binder 0.4.
Screening O=C(NS(=O)(=O)Nc1ccc(Br)cn1)c1c[nH]c2ccccc12 returned EBNA-1 inhibitor -0.5, ZTA DNA inh -6.4, Rev-erbA mod -0.9, aDG glyco act 0.1 and PG9 binder 1.8.
For COC(=O)c1cc(-c2cc(F)cc(OC)c2)c(=O)n2c1CCC2 the results were Rev-erbA mod -0.4.
Screening O=c1c2ccccc2n(Cc2ccno2)n1[C@@H](Cc1ccccc1)Cn1cc(-c2ccc(-c3ccccc3)cc2)nn1 returned Rev-erbA mod -1.6.
For CN(C)c1cccc(C(=O)OCC(=O)N(C)c2ccccc2)c1 the results were EBNA-1 inhibitor -11.6, ZTA DNA inh 0.0, Rev-erbA mod -1.5, aDG glyco act -0.1 and PG9 binder -2.2.
For CCc1nc(N)c(C#N)c(-c2ccc(F)cc2)c1C the results were EBNA-1 inhibitor -6.0, ZTA DNA inh -8.3, Rev-erbA mod -4.0, NCF1 inh -4.8, aDG glyco act 0.0 and PG9 binder 1.4.
For CS(=O)(=O)N1CCN(c2ccc([N+](=O)[O-])c(N3CCOCC3)c2)CC1 the results were EBNA-1 inhibitor -1.4, ZTA DNA inh 7.5, Rev-erbA mod 5.0, NCF1 inh -8.9, aDG glyco act -0.5 and PG9 binder 1.8.
For C/C(=N\NC(=O)c1ccc(Cl)cc1)c1cccs1 the results were Rev-erbA mod -3.2, NCF1 inh 37.7*, aDG glyco act 0.0 and PG9 binder -0.8.
For Cc1nc(N)cc(C[n+]2csc(CCO)c2C)n1 the results were Rev-erbA mod -10.4.
For COCCCNCCCCOc1ccc(Br)cc1C the results were EBNA-1 inhibitor -8.3, ZTA DNA inh -1.8, Rev-erbA mod -0.7, NCF1 inh 41.1*, aDG glyco act 3.5 and PG9 binder -2.8.
For O=C(Nc1nnc(C(F)(F)F)s1)c1cccnc1 the results were EBNA-1 inhibitor -7.3, ZTA DNA inh -9.4, Rev-erbA mod 3.4, NCF1 inh -1.3, aDG glyco act -0.1 and PG9 binder -2.9.
Screening O=C1c2cccc3cccc(c23)C(=O)N1c1nccs1 returned EBNA-1 inhibitor 12.5, ZTA DNA inh -7.3, Rev-erbA mod -1.2, NCF1 inh 5.7, aDG glyco act -0.2 and PG9 binder -0.6.
`CNC(=S)NNC(=O)c1sccc1OCc1ccc(C)cc1` gave EBNA-1 inhibitor -4.8, ZTA DNA inh -2.8, Rev-erbA mod 1.2, NCF1 inh 19.9, aDG glyco act -0.3 and PG9 binder 0.2.
C#CCOCCOCCOCCNc1nc(N2CCN(C(=O)CCCCCCCCCCNC(=O)[C@H]([C@@H](C)CC)n3cc(CCCCN=C(N)N)nn3)CC2)nc(N2CCN(C(=O)CCCCCCCCCCNC(=O)[C@H]([C@@H](C)CC)n3cc(CCCCN=C(N)N)nn3)CC2)n1 was read as EBNA-1 inhibitor -1.9 and ZTA DNA inh 147.3*.
